The source made the active and inactive calls. The call rests on the fitted dose curve; in most records, active means well fitted curve in the direction sought with a large enough effect; inconclusive means small, poorly fitted or top-dose-only effect, or another doubt; inactive means no such curve, though single readings can be large or run the other way.
biological target: Alpha-galactosidase (Coffea arabica) (UniProt Q42656); assay: Counterscreen for Glucocerebrosidase Inhibitors: qHTS Assay for Coffee Bean alpha-Galactosidase at pH 4.5 (AID 957); conditions: purified coffee bean alpha-galactosidase, fluorogenic substrate; series mostly up to 76.9 µM
Sequence (Q42656 whole entry, looked up): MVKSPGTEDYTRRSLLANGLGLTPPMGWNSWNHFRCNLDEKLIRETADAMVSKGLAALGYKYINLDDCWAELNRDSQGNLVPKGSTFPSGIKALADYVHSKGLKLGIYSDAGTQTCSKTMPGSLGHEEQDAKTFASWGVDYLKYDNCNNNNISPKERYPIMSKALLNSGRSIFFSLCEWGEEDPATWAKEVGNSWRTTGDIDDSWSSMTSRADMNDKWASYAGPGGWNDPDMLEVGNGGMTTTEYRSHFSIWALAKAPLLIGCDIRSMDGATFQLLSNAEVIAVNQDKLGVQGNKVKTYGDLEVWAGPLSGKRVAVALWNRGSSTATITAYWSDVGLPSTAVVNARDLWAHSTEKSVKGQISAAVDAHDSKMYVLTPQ
How it was run: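 Coffee bean enzyme (2 nM) with 80 uM 4-methylumbelliferyl alpha-D-galactopyranoside in 50 mM citric acid, 0.005% Tween-20, pH 4.5, 20 min at room temperature; compounds 0.7 nM–77 uM. Stopped at pH 10, fluorescence 365/440 nm; AC50 from Hill fits.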

Row | SMILES | outcome
1 | CNCCC=C1c2ccccc2CCc2ccccc21 | inactive
2 | NC1CCN(c2cccc(Cl)n2)CC1 | inactive
3 | C[N+](C)(C)CCCCCC[N+](C)(C)C | inactive
4 | CC(=O)O[C@H]1C(=O)[C@@]2(C)[C@H]([C@H](OC(=O)c3ccccc3)[C@]3(O)C[C@H](OC(=O)[C@H](O)[C@@H](NC(=O)c4ccccc4)c4ccccc4)C(C)=C1C3(C)C)[C@]1(OC(C)=O)CO[C@@H]1C[C@@H]2O | inactive
5 | CN1[C@@H]2CC[C@H]1CC(OC(c1ccccc1)c1ccccc1)C2 (some centres undefined) | inactive
6 | CN1CCC[C@@H]1c1cccnc1 | inactive
7 | Nc1nc2ccc(OC(F)(F)F)cc2s1 | inactive
8 | CC(C)Cc1ccc(C(C)C(=O)O)cc1 (centres undefined) | inactive
9 | CN1CCN(CCC=C2c3ccccc3Sc3ccc(S(=O)(=O)N(C)C)cc32)CC1 | inactive
10 | CN(C)C(=O)Oc1ccc[n+](C)c1 | inactive
11 | CN1C(C(=O)Nc2ccccn2)=C(O)c2ccccc2S1(=O)=O | inactive
12 | CCN(CC)CCOC(=O)c1ccc(N)cc1 | inactive
13 | CC(=O)N1CCN(c2ccc(OC[C@H]3CO[C@](Cn4ccnc4)(c4ccc(Cl)cc4Cl)O3)cc2)CC1 | inactive
14 | Cc1nc2c([nH]1)c(=O)n(C)c(=O)n2Cc1ccco1 | inactive
15 | CC[N+](CC)(CC)CCOc1cccc(OCC[N+](CC)(CC)CC)c1OCC[N+](CC)(CC)CC | inactive
16 | Cc1nc2ccccn2c(=O)c1CCN1CCC(C(=O)c2ccc(F)cc2)CC1 | inactive
17 | Clc1cccc(Cl)c1NC1=NCCN1 | inactive
18 | CCn1nc(C(=O)O)c(=O)c2cc3c(cc21)OCO3 | inactive
19 | CC(C)C(=O)c1c(C(C)C)nn2ccccc12 | inactive
20 | Cn1c(=O)c2[nH]cnc2n(C)c1=O | inactive
21 | NC(N)=Nc1nc(CSCC/C(N)=N/S(N)(=O)=O)cs1 | inactive
22 | CC(=O)OCC(=O)[C@@]1(O)CC[C@H]2[C@@H]3CCC4=CC(=O)CC[C@]4(C)[C@H]3C(=O)C[C@@]21C | inactive
23 | CCN1CCC[C@H]1CNC(=O)c1cc(S(N)(=O)=O)ccc1OC | inactive
24 | NC(=O)c1cnccn1 | inactive
25 | N[C@@H](COP(=O)(O)O)C(=O)O | inactive
26 | Nc1cc(=O)[nH]c(N)n1 | inactive
27 | Cc1ccc(Cl)c(Nc2ccccc2C(=O)O)c1Cl | inactive
28 | CCN(CC)CCNC(=O)c1cc(S(C)(=O)=O)ccc1OC | inactive
29 | CCN(CC)CCNC(=O)c1ccc(N)cc1 | inactive
